# Assay results taken from PMC7862700, “An all-to-all approach to the identification of sequence-specific readers for epigenetic DNA modifications on cytosine”.
# Tests used:
# Assay in all cases: DAPPL (digital affinity profiling via proximity ligation, sequencing); 10 mM Tris-HCl pH 7.5, 50 mM NaCl, 1 mM DTT, 4% glycerol, room temperature, 30 min; GST-TFs on glutathione beads, 16-mer random dsDNA library, 0.1% formaldehyde crosslink after washing; high values mean tight binding
# FEV = biological target: T1, FEV (Homo sapiens, UniProt Q99581 1-238); conditions: protein: recombinant; tags: N-terminal GST; dsDNA, one strand shown
# T1 sequence: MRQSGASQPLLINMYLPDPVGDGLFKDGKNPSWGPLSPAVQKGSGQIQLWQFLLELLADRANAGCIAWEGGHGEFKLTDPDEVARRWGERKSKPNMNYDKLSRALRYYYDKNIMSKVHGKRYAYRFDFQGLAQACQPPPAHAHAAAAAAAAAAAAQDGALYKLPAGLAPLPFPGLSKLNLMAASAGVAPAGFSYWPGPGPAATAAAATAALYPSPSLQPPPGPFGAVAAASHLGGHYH
# Procedure, shortened: (§1)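 Yeast served to express human transcription factors as GST fusions, which were then captured on glutathione beads and labelled with DNA barcodes. Pooled with a tag-only sample, they were incubated with 200 nmole of a 16-mer random double-stranded DNA library for 30 min at room temperature in Tris/NaCl/DTT/glycerol buffer, washed, crosslinked with 0.1% formaldehyde, ligated by proximity, amplified by PCR and sequenced. Dividing each hexamer's read frequency for a factor by its frequency for the tag-only sample gives the binding signal.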
# ETV5 = ETV5 (Homo sapiens, UniProt P41161 1-510); conditions: protein: recombinant; tags: N-terminal GST; dsDNA, one strand shown
# Procedure, shortened: as §1
# HSF1 = HSF1 (Homo sapiens, UniProt Q00613 1-529); conditions: protein: recombinant; tags: N-terminal GST; chain copies: 3; dsDNA, one strand shown
# Procedure, shortened: as §1
# SPIC = biological target: T2, SPIC (Homo sapiens, UniProt Q8N5J4 1-248); conditions: protein: recombinant; tags: N-terminal GST; dsDNA, one strand shown
# T2 sequence: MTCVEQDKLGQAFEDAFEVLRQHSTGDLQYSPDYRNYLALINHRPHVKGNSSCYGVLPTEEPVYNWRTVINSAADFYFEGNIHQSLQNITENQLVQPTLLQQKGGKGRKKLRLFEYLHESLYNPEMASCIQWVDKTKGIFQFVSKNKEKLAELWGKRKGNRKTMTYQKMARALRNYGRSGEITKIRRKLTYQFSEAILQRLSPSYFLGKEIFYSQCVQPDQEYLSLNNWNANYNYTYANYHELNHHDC
# Procedure, shortened: as §1
# ELF4 = ELF4 (Homo sapiens, UniProt Q99607 1-663); conditions: protein: recombinant; tags: N-terminal GST; dsDNA, one strand shown
# Procedure, shortened: as §1
# ELK4 = biological target: T3, ELK4 (Homo sapiens, UniProt P28324-2 1-405); conditions: protein: recombinant; tags: N-terminal GST; dsDNA, one strand shown
# T3 sequence: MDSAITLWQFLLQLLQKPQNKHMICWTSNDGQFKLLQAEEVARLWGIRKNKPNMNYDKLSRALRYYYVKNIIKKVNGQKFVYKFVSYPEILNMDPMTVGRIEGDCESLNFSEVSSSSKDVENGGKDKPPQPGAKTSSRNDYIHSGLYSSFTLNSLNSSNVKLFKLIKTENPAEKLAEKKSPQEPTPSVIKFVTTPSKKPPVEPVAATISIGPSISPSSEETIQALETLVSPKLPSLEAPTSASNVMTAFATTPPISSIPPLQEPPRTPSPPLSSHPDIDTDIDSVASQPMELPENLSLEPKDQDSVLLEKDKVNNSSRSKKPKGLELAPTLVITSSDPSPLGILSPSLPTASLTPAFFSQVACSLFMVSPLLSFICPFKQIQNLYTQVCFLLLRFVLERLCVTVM
# Procedure, shortened: as §1
# ETV2 = biological target: T4, ETV2 (Homo sapiens, UniProt O00321 1-342); conditions: protein: recombinant; tags: N-terminal GST; dsDNA, one strand shown
# T4 sequence: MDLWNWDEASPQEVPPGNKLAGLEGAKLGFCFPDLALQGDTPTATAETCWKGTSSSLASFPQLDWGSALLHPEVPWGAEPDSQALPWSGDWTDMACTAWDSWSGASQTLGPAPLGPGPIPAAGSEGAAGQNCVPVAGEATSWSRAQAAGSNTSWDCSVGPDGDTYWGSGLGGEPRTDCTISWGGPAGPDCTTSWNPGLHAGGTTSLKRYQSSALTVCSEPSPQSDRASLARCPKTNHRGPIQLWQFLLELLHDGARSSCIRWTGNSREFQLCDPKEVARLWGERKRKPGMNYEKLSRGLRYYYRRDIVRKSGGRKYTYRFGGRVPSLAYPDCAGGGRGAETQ
# Procedure, shortened: as §1
# CRX = CRX (Homo sapiens, UniProt O43186 1-299); conditions: protein: recombinant; tags: N-terminal GST; dsDNA, one strand shown
# Procedure, shortened: as §1
# ETV1 = ETV1 (Homo sapiens, UniProt P50549 1-477); conditions: protein: recombinant; tags: N-terminal GST; dsDNA, one strand shown
# Procedure, shortened: as §1
# ERF = biological target: T5, ERF (Homo sapiens, UniProt P50548 1-548); conditions: protein: recombinant; tags: N-terminal GST; dsDNA, one strand shown
# T5 sequence: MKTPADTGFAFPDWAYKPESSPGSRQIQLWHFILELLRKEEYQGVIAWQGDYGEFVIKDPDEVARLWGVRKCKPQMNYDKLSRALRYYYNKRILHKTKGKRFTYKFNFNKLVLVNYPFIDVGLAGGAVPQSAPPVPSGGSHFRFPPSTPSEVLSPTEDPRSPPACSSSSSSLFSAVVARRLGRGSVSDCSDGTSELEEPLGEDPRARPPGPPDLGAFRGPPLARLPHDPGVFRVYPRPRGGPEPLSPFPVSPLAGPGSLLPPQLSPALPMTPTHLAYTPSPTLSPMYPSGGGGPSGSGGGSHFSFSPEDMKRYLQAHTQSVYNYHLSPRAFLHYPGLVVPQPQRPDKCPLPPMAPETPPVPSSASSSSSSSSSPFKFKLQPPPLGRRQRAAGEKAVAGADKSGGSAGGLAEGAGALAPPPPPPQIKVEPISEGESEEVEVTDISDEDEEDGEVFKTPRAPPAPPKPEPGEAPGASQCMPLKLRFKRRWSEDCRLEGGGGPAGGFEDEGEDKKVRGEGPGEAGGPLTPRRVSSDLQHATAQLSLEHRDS
# Procedure, shortened: as §1
# ETV3L = biological target: T6, ETV3L (Homo sapiens, UniProt Q6ZN32 1-361); conditions: protein: recombinant; tags: N-terminal GST; dsDNA, one strand shown
# T6 sequence: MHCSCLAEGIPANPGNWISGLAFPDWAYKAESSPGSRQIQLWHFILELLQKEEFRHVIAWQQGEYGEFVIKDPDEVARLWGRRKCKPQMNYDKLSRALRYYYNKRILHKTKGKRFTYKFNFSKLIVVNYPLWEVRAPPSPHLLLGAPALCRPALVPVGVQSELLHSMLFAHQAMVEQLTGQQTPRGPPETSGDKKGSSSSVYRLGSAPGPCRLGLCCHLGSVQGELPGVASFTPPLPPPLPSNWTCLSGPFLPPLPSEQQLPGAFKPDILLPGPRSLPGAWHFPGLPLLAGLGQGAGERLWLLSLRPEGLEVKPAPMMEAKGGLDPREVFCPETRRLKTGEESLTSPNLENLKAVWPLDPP
# Procedure, shortened: as §1
# ETS2 = biological target: T7, ETS2 (Homo sapiens, UniProt P15036 1-469); conditions: protein: recombinant; tags: N-terminal GST; dsDNA, one strand shown
# T7 sequence: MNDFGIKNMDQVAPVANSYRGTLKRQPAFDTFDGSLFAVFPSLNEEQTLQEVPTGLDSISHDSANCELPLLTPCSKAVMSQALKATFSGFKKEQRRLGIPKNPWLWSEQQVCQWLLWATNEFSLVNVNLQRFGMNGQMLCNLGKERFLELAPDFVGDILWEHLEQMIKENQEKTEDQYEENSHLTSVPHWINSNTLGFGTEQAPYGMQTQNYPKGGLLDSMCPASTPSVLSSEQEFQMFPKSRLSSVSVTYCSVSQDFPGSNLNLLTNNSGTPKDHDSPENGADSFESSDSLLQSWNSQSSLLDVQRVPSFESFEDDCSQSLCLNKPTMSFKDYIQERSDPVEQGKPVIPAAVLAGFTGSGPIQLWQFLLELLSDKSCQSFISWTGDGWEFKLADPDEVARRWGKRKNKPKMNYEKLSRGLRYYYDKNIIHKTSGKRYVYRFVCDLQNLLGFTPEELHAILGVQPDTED
# Procedure, shortened: as §1
# SPDEF = biological target: T8, SPDEF (Homo sapiens, UniProt O95238 1-335); conditions: protein: recombinant; tags: N-terminal GST; dsDNA, one strand shown
# T8 sequence: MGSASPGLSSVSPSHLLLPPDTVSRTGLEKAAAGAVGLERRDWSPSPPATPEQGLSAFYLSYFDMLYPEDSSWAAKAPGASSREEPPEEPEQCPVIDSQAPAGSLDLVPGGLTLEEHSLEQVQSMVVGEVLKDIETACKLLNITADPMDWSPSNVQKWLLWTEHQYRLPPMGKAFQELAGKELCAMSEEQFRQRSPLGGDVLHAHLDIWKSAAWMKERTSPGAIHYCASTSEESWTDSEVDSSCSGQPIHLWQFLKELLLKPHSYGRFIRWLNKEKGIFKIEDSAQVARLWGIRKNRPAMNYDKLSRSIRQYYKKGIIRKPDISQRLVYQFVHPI
# Procedure, shortened: as §1
# ETV7 = biological target: T9, ETV7 (Homo sapiens, UniProt Q9Y603 1-341); conditions: protein: recombinant; tags: N-terminal GST; dsDNA, one strand shown
# T9 sequence: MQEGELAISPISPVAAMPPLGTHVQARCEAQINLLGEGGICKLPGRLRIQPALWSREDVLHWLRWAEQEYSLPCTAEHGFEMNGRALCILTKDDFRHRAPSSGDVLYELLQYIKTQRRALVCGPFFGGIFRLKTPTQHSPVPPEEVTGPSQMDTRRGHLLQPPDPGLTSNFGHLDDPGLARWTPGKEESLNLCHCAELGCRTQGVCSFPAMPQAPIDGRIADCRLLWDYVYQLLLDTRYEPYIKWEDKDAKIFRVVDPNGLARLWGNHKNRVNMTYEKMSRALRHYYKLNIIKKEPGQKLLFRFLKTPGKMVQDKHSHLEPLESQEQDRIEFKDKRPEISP
# Procedure, shortened: as §1
# ELF5 = biological target: T10, ELF5 (Homo sapiens, UniProt Q9UKW6-2 1-255); conditions: protein: recombinant; tags: N-terminal GST; dsDNA, one strand shown
# T10 sequence: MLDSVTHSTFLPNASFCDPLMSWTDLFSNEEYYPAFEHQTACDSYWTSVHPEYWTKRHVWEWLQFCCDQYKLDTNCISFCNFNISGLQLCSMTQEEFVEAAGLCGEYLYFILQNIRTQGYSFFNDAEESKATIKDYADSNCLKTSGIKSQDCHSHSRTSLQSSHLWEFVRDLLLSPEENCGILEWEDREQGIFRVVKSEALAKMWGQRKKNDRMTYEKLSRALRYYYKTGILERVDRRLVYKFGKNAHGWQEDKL
# Procedure, shortened: as §1
# ETV3 = biological target: T11, ETV3 (Homo sapiens, UniProt P41162-2 1-143); conditions: protein: recombinant; tags: N-terminal GST; dsDNA, one strand shown
# T11 sequence: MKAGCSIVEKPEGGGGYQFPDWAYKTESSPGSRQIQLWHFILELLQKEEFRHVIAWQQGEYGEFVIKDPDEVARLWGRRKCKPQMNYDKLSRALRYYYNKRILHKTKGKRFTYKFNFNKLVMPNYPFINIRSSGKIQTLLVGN
# Procedure, shortened: as §1
# ETV6 = ETV6 (Homo sapiens, UniProt P41212 1-452); conditions: protein: recombinant; tags: N-terminal GST; dsDNA, one strand shown
# Procedure, shortened: as §1
# Sequence of ETV6 (P41212 whole entry): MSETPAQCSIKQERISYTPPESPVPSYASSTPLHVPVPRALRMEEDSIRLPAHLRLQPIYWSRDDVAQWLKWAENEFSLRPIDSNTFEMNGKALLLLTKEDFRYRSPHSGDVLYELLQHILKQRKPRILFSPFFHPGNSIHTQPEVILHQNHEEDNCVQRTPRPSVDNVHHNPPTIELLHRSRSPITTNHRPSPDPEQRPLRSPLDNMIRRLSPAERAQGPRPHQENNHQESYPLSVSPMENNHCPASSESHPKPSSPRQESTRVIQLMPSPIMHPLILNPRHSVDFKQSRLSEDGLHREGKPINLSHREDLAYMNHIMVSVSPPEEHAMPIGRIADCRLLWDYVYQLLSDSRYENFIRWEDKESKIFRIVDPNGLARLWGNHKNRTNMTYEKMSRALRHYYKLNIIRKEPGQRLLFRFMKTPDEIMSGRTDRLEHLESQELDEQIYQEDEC
# Sequence of ETV1 (P50549 whole entry): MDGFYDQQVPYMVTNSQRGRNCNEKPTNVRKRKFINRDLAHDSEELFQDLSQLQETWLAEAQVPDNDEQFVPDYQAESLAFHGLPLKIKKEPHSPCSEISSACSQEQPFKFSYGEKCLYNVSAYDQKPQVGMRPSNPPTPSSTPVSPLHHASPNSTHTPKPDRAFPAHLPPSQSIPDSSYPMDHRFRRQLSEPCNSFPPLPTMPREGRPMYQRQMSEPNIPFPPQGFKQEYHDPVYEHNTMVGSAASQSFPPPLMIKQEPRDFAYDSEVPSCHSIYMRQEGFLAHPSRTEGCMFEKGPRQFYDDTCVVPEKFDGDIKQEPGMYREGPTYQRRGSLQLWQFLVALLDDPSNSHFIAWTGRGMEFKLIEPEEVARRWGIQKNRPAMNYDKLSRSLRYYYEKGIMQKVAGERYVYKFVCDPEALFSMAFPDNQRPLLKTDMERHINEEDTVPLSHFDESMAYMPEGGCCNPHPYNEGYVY
# Sequence of HSF1 (Q00613 whole entry): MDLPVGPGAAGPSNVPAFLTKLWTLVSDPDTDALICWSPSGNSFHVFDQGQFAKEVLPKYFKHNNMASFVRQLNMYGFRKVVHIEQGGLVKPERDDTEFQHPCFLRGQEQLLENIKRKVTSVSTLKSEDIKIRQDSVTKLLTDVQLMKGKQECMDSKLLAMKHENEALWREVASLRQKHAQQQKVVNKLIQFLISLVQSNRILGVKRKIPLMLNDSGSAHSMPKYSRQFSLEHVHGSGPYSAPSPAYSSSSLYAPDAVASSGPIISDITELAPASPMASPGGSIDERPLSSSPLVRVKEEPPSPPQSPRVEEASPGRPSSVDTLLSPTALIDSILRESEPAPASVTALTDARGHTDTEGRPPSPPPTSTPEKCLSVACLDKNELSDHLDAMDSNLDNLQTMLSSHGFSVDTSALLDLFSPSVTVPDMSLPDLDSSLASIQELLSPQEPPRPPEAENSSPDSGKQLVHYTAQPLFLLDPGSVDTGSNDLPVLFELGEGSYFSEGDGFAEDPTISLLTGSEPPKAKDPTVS
# Sequence of ELF4 (Q99607 whole entry): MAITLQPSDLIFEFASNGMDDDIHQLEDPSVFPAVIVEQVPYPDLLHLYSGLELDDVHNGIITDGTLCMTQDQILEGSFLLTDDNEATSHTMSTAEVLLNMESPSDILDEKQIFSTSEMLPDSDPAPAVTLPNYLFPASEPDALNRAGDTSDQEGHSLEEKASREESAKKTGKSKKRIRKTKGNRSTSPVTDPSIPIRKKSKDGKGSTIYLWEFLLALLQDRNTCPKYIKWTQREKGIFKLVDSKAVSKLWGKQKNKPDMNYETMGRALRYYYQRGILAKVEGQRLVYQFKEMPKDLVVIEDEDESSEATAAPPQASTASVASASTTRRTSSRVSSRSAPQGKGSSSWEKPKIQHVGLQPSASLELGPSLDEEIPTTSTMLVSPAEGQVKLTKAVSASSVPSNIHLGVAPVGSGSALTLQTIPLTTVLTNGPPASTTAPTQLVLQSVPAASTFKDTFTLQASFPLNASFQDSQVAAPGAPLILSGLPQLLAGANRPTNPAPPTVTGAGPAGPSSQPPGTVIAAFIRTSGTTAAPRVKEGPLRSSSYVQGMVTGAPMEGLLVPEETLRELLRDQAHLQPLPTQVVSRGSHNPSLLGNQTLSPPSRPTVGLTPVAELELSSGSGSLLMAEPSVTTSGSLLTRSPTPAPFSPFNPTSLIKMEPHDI
# Sequence of CRX (O43186 whole entry): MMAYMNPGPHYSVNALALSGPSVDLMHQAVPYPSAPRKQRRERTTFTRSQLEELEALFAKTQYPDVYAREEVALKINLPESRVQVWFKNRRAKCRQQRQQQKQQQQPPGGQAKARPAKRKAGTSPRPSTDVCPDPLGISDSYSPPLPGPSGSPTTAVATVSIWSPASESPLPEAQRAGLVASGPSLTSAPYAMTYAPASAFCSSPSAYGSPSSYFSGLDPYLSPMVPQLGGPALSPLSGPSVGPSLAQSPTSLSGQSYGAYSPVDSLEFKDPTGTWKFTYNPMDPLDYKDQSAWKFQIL
# Sequence of ETV5 (P41161 whole entry): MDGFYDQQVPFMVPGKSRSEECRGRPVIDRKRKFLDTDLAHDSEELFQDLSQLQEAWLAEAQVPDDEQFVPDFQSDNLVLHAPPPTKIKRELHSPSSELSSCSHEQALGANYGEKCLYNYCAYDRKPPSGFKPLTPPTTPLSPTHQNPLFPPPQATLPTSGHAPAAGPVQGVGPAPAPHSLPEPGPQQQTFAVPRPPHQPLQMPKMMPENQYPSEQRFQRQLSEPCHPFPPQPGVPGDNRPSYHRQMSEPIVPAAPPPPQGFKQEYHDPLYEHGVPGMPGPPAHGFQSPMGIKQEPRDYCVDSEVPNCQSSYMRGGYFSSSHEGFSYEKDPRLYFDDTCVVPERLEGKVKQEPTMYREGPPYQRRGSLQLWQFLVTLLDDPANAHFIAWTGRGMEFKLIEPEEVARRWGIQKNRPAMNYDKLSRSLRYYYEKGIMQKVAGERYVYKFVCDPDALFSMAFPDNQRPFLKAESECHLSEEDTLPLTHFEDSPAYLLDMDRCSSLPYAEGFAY
sequence,measurement,setting,value
TTTGGC,binding signal,FEV,"1.27 fold enrichment (6-mer frequency, TF over GST control)"
same,binding signal,ETV5,"1.32 fold enrichment (6-mer frequency, TF over GST control)"
same,binding signal,HSF1,"1.23 fold enrichment (6-mer frequency, TF over GST control)"
same,binding signal,SPIC,"1.45 fold enrichment (6-mer frequency, TF over GST control)"
same,binding signal,ELF4,"1.26 fold enrichment (6-mer frequency, TF over GST control)"
same,binding signal,ELK4,"1.23 fold enrichment (6-mer frequency, TF over GST control)"
same,binding signal,ETV2,"1.31 fold enrichment (6-mer frequency, TF over GST control)"
same,binding signal,CRX,"1.49 fold enrichment (6-mer frequency, TF over GST control)"
same,binding signal,ETV1,"1.22 fold enrichment (6-mer frequency, TF over GST control)"
same,binding signal,ERF,"1.29 fold enrichment (6-mer frequency, TF over GST control)"
same,binding signal,ETV3L,"1.23 fold enrichment (6-mer frequency, TF over GST control)"
same,binding signal,ETS2,"1.18 fold enrichment (6-mer frequency, TF over GST control)"
same,binding signal,SPDEF,"1.12 fold enrichment (6-mer frequency, TF over GST control)"
same,binding signal,ETV7,"1.24 fold enrichment (6-mer frequency, TF over GST control)"
same,binding signal,ELF5,"1.18 fold enrichment (6-mer frequency, TF over GST control)"
same,binding signal,ETV3,"1.21 fold enrichment (6-mer frequency, TF over GST control)"
same,binding signal,ETV6,"1.26 fold enrichment (6-mer frequency, TF over GST control)"
